Where “and” joins values, the source holds several entries; their conditions need not be identical. Equal values may be shown once. Inconclusive results are not listed. Where a call stands in place of a potency, no number is given. Some compounds were tested as several samples or in several runs, with calls that do not always agree. Calls of active or inactive are those of the source. Calls follow the shape of the dose curve; as a rule, active = well fitted cell-killing curve with a large enough effect in the repeat runs; inconclusive = weak or mixed curves, or effect the other way; inactive = flat fitted curve, though single readings scatter.
experiment: qHTS assay to identify small molecule that activate the aryl hydrocarbon receptor (AhR) signaling pathway - cell viability counter screen (AID 743086); conditions: HepG2-AhR-luc viability, CellTiter-Fluor, 24 h; series mostly up to 70.3 µM; also: nearly all actives have a fitted effect of over 45% in size
Description: U.S. Tox21 Program National Center for Advancing Translational Sciences [NCATS] NIH Chemical Genomics Center [NCGC] U.S. Environmental Protection Agency [EPA] National Institutes of Environmental Health Sciences [NIEHS] National Toxicology Program [NTP] U.S. Food and Drug Administration [FDA] Tox21 Assay overview: The Aryl hydrocarbon Receptor (AhR), a member of the family of basic helix-loop-helix transcription factors, is crucial to adaptive responses to environmental changes. AhR mediates cellular responses to environmental pollutants such as aromatic hydrocarbons through induction of phase I and II enzymes but also interacts with other nuclear receptor signaling pathways A cell based HepG2-AhR-luc assay (HG2L7.5c1 cell line, developed by Dr. Michael S. Denison, University of California at Davis) was used to assess the activation of AhR. HepG2 (human hepatocellular carcinoma) cells were stably transfected with an Ah receptor-responsive firefly luciferase reporter gene plasmid containing 20 dioxin responsive elements and luciferase reporter gene. Increased luciferase activity can be used to identify the compounds that induce AhR activation. The cytotoxicity of the compounds screened against the HepG2-AhR-luc cell line was tested in parallel by measuring the cell viability using CellTiter-Fluor assay in the same wells.
Tox21 Assay Protocol Summary: 4000 cells in 5 uL/well were dispensed into white wall/solid bottom 1536-well plates using a Multidrop Combi (Thermo Fisher Scientific Inc., Waltham, MA) dispenser. After the assay plates were incubated at 37C for 5 h, 23 nL of compound or DMSO vehicle was transferred to the assay plates by a pintool station (Kalypsys, San Diego, CA). The plates were incubated at 37C for 24 hr. For cell viability measurement, 1 ul/well of CellTiter-Fluor reagent (Promega, Madison, WI) was added into the assay plates using a Flying Reagent Dispenser (FRD) (Aurora Discovery, CA),and then the assay plates were incubated at 37C for 30 min. The fluorescence intensity in the plates was measured using a ViewLux plate reader (PerkinElmer, Shelton, CT), followed by the addition of 4 uL of ONE-Glo Luciferase Assay reagent (Promega) using an FRD (Aurora Discovery). After the assay plates were incubated at room temperature for 30 min, luminescence intensity was measured using a ViewLux plate reader (Perkin Elmer).
Potency is read from the fitted curve at half-maximal effect.

Row | SMILES | Potency
1 | CC(=O)Oc1ccccc1C(=O)Nc1ncc([N+](=O)[O-])s1 | inactive and 17.6 µM (active)
2 | C[Si](C)(C)O[Si](C)(C)C | inactive
3 | Cc1ccc(C)c(O)c1C | inactive
4 | Nc1ncn([C@@H]2O[C@H](CO)[C@@H](O)[C@H]2O)c(=O)n1 | 5.31 µM (active)
5 | CC(C)Oc1ccc2c(=O)c(-c3ccccc3)coc2c1 | inactive
6 | Cc1ncc[nH]1 | inactive
7 | Cc1cccc(C(=O)O)c1 | inactive
8 | CC(C(=O)O)c1cccc(C(=O)c2ccccc2)c1 (stereo not given) | inactive
9 | O=C1OC2(c3cc(Br)c(O)c(Br)c3Oc3c2cc(Br)c(O)c3Br)c2c(Cl)c(Cl)c(Cl)c(Cl)c21 | 9.7 µM (active) and 5.88 µM (active)
10 | CN(C)CCN(Cc1cccs1)c1ccccn1 | inactive
11 | CC(CCC(=O)O)(c1ccc(O)cc1)c1ccc(O)cc1 | inactive
12 | CC(C)OC(=O)C(C)(C)Oc1ccc(C(=O)c2ccc(Cl)cc2)cc1 | inactive
13 | Cc1c(OCC(F)(F)F)ccnc1CS(=O)c1nc2ccccc2[nH]1 (stereo not given) | inactive
14 | COc1ccc(OC)c(C(O)CNC(=O)CN)c1 (stereo not given) | inactive
15 | CCCC(=O)O | inactive
16 | OC1CCCCCCCCCCC1 | inactive
17 | CN(C)CCC=C1c2ccccc2CCc2ccccc21 | 48.6 µM (active)
18 | CCCCC(CC)COC(=O)c1ccc(N(C)C)cc1 (stereo not given) | inactive
19 | O=C(/C=C/C=C/c1ccc2c(c1)OCO2)N1CCCCC1 | inactive
20 | C=C(C)C(=O)OCCOC(=O)C(=C)C | inactive

Row | SMILES | Potency
21 | O=C(/C=C/c1ccccc1)OCc1ccccc1 | inactive
22 | c1ccc2sc(SSN3CCOCC3)nc2c1 | inactive
23 | Clc1nc(Cl)c(Cl)c(Cl)c1Cl | inactive
24 | O=C(OCc1ccccc1)c1ccccc1O | inactive
25 | CCCCCCCCCC(=O)OC | inactive
26 | CCCCOCCOCCOCCO | inactive
27 | CCCCOCCOCCO | inactive
28 | CCCCc1oc2ccccc2c1C(=O)c1cc(I)c(OCCN(CC)CC)c(I)c1 | inactive
29 | OC(CCl)CCl | inactive
30 | O=C(c1ccccc1)c1ccccc1O | inactive
31 | Cc1cccc([N+](=O)[O-])c1C | inactive
32 | CN(C)c1nc(N(C)C)nc(N(C)C)n1 | inactive
33 | O=C(Nc1ccc(Cl)cc1)Nc1ccc(Cl)c(Cl)c1 | inactive
34 | CCCCCCCCCCCO | inactive
35 | C/C=C/C(=O)O | inactive
36 | COc1c(Cl)c(Cl)c(Cl)c(Cl)c1Cl | inactive
37 | CCCc1c(OCCCCc2nn[nH]n2)ccc(C(C)=O)c1O | inactive
38 | CC1=CC2C3CC(C=C3C)C2C1 (stereo not given) | inactive
39 | S=C(NC1CCCCC1)NC1CCCCC1 | inactive and 17.2 µM (active)
40 | Cc1ccc2c(n1)Oc1ccc(C(C)C(=O)OCC(=O)N(C)C)cc1C2 (stereo not given) | inactive
